Laboratory results: PubChem BioAssay (NCATS)
Results filed as inconclusive are left out. Active and inactive are the calls of the source. Calls come from the whole dose curve; as a rule, active = well fitted curve in the direction sought with a large enough effect; inconclusive = small, poorly fitted or top-dose-only effect, or another doubt; inactive = no such curve, though single readings can be large; an effect the other way counts as inactive or inconclusive.

Experiments:
[1] = P-glycoprotein substrates identified in KB-3-1 adenocarcinoma cell line, qHTS therapeutic library screen (AID 1346986);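 note: potency is for cytotoxicity meaning loss of cell viability; nearly all actives have a fitted effect of over 60% in size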
In short: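 KB-3-1 parental and colchicine-selected P-gp-overexpressing KB-8-5-11 cells (colchicine omitted during assay), 500 cells/well, dosed in dose-response for 72 h at 37 °C; CellTiter-Glo luminescence. Cytotoxic: curve class -1.1 to -2.4, max response >50%, AC50 < 10 uM.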

[2] = P-glycoprotein substrates identified in KB-8-5-11 adenocarcinoma cell line, qHTS therapeutic library screen (AID 1346987); note: nearly all actives have a fitted effect of over 65% in size
In short: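 KB-8-5-11, a colchicine-selected P-gp-overexpressing KB-3-1 subline, was grown without colchicine for the assay. Cells were seeded at 500 cells/well, dosed in concentration-response and incubated 72 h at 37 degree C, 5% CO2. Viability was read by CellTiter-Glo luminescence.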

[3] = Primary qHTS for inhibitors of nuclear receptor binding SET domain protein 2 (NSD2) in an isogenic RCH-ACV NSD2 p.E1099K mutant (9B) (AID 1645876); note: nearly all actives have a fitted effect of over 70% in size
[4] = Primary qHTS for inhibitors of nuclear receptor binding SET domain protein 2 (NSD2) in an RCH-ACV wild type WT cells (2C) (AID 1645877); note: nearly all actives have a fitted effect of over 70% in size

Measured: Potency
Potency is the fitted concentration of half-maximal effect.

CC(C)(O)/C=C/C(=O)[C@](C)(O)[C@H]1[C@H](O)C[C@@]2(C)[C@@H]3CC=C4[C@@H](C=C(O)C(=O)C4(C)C)[C@]3(C)C(=O)C[C@]12C
active: [1] 94.4 nM | [2] 237 nM | [3] 42.2 nM | [4] 37.6 nM
